Eight molecules from PubChem BioAssay (Tox21) can be followed below.

The structures appear in SMILES notation. Unmarked numbers belong to inactive results. Records with an inconclusive call do not appear. Activity calls are given as the source filed them. Unless noted, the call rests on the fitted dose curve.

A short description of assay [1]: Nuclear factor erythroid 2-related factor 2/antioxidant responsive element (Nrf2/ARE) small molecule agonists: luciferase reporter gene qHTS assay in human keratinocytes (AID 1919969). Further: nearly all actives have a fitted effect of over 35% in size. Further: potency means the concentration at half of the fitted maximal effect.
Assay [2] concerns the target Gonadotropin-releasing hormone receptor (Homo sapiens) (UniProt P30968). Put plainly: Human gonadotropin-releasing hormone receptor (GnRHR) small molecule agonists, calcium flux assay in GnRHR-HEK293 cells (AID 1920063). Further: nearly all actives have a fitted effect of over 35% in size. In a few lines: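 We seeded human GnRHR-expressing HEK293 cells for 18 hours, loaded them with calcium dye for an hour at 37 C, added test compounds, and recorded fluorescence intensity kinetically for three minutes.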
(Calcium flux is commonly read through the fluorescence of an indicator in the cells.)

The target in assay [3] is KiSS-1 receptor (Homo sapiens) (UniProt Q969F8). Put plainly: Human kisspeptin (KISS1R) small molecule agonists, calcium flux assay in KISS1R-HEK293 cells (AID 1920064; active means well fitted activation curve with a large enough effect in the repeat runs). Put shortly:
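Kinetic calcium assay, 1 s sampling over 3 min at Ex/Em 480/540, in HEK293 cells engineered with human KISS1R; compounds delivered in DMSO after 1 h dye loading.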

Assay [4] is described as follows: G protein-coupled receptor (GPCR) small molecule agonists, calcium flux assay: HEK293 wild type cell line counter screen (AID 1920065). In a few lines:
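Calcium-sensitive dye, loaded 1 h at 37 C into cells cultured 18 h, reports compound-evoked calcium release as fluorescence (Ex/Em 480/540), measured over 3 min. Agonist mode; 15-point titrations, triplicate.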

Assay [5] is described as follows: p53 small molecule agonists, cell-based qHTS assay with human liver microsomes (AID 1963577). In a few lines:
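Compounds act here after metabolic activation: human liver microsomes and NADPH, both at 0.5 mg/mL final, were co-added to p53RE-bla cells. Incubation ran 16 h at 37 C, followed by LiveBLAzer detection.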

Assay [6] in a line: p53 small molecule agonists, cell-based qHTS assay with rat liver microsomes (AID 1963578). In a few lines:
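Read-out is beta-lactamase reporter fluorescence (LiveBLAzer, 2 h, room temperature, dark) in p53RE-bla cells treated 16 h at 37 C with compound, rat liver microsomes and NADPH, both 0.5 mg/mL final.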
A general note: In qHTS, concentration-response curves come from the screen itself.

The nature of assay [7]: p53 small molecule agonists, cell-based qHTS assay with human liver microsomes: qHTS cell viability counter screen (AID 1963579). Further: nearly all actives have a fitted effect of over 45% in size. In a few lines:
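Cells carrying the p53 response-element beta-lactamase reporter are treated for 16 h at 37 C with test compounds in the presence of human liver microsomes and NADPH (both 0.5 mg/mL final); ATP-based CellTiter-Glo luminescence then reports viability.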

Assay [8] in a line: p53 small molecule agonists, cell-based qHTS assay with rat liver microsomes: qHTS cell viability counter screen (AID 1963580). Further: nearly all actives have a fitted effect of over 45% in size. Put shortly: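 p53RE-bla HCT-116 cells (4,000/well) rested 5 h at 37 C, then given Tox21 compounds in DMSO with rat liver microsomes (0.5 mg/mL final) plus NADPH (0.5 mg/mL final) for 16 h at 37 C. Viability read by CellTiter-Glo luminescence after 30 min at room temperature.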

Assay [9] in a line: p53 small molecule agonists, cell-based qHTS assay: qHTS cell viability counter screen (AID 1963581). Further: nearly all actives have a fitted effect of over 45% in size. In a few lines: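 Following 5 h attachment, HCT-116 p53RE-bla cells took up compound for 16 h at 37 C; the reporter was read with B/G FRET substrate (2 h RT), and viability then via CellTiter-Glo ATP luminescence.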
A short description of assay [10]: cAMP Responsive Elements (CRE) small molecule agonists, cell-based qHTS assay (AID 1963590). Put shortly: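 A CRE-responsive beta-lactamase reporter in HEK 293T cells was used. Treatment ran 3 h at 37 C; detection used LiveBLAzer B/G FRET substrate for 2 h at room temperature.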
The nature of assay [11]: cAMP Responsive Elements (CRE) small molecule antagonists, cell-based qHTS assay (AID 1963591; active means well fitted inhibition curve with a large enough effect in the signal ratio in the repeat runs, not every such curve was filed as active; the % refers to the signal ratio). In a few lines:
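HEK293T cells carrying a CRE-driven beta-lactamase reporter receive compound and NKH477 (0.25 uM final) for 3 h. Fluorescence from LiveBLAzer B/G FRET substrate is read after 2 h at room temperature.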

Assay [12] addresses Beta-2 adrenergic receptor (Homo sapiens) (UniProt P07550). Nature of the assay: Adrenergic beta2 receptor (ADRB2) small molecule antagonists, cell-based qHTS assay (AID 1963592). Further: series mostly up to about 92 µM; nearly all actives have a fitted effect of over 50% in size. Put shortly: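 Cells (CHO, stable ADRB2 overexpression) incubated 18-20hr at 37C; compounds added from DMSO; agonist mix (1nM isoproterenol, 100uM IBMX, 25uM Ro-20-1724) added; 0.5hr RT; d2-cAMP and anti-cAMP-cryptate added; 1hr RT; 665/615 nm read.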

The target in assay [13] is D(2) dopamine receptor (Homo sapiens) (UniProt P14416). Put plainly: Dopamine D2 receptor (DRD2) small molecule agonists, cell-based qHTS assay (AID 1963594). Further: nearly all actives have a fitted effect of over 35% in size. Put shortly: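 HEK293 cells stably expressing DRD2 were cultured 24 h at 37 C, then given Ro20-1724 (0.1 mM final) and compounds for 10 min at room temperature. NKH477 (200nM) was then added for 30 min. cAMP was read by HTRF.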

Assay [14] is described as follows: p53 small molecule agonists, cell-based qHTS assay (AID 1963582; active means well fitted activation curve with a large enough effect in the signal ratio in the repeat runs, not every such curve was filed as active; the % refers to the signal ratio). Put shortly:
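In this cell-based concentration-response screen, a p53 response element drives beta-lactamase; cells received DMSO-borne compounds after 5 h culture and were incubated a further 16 h before FRET substrate development.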

For assay [15], the target named is 5-hydroxytryptamine receptor 2A (Homo sapiens) (UniProt P28223). Put plainly: 5-hydroxytryptamine receptor 2A (HTR2A) small molecule antagonists, cell-based qHTS assay (AID 1963586). Further: nearly all actives have a fitted effect of over 45% in size. Put shortly: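 Antagonist-mode intracellular calcium assay: DOI (4 nM) added after 5 min compound pre-incubation at room temperature to dye-loaded HTR2A-CHO cells. Fluorescence followed for 3 min, sampled every second.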

Assay [16] shares this target. Nature of the assay: 5-hydroxytryptamine receptor 2A (HTR2A) small molecule agonists, cell-based qHTS assay (AID 1963587). Further: nearly all actives have a fitted effect of over 30% in size. Put shortly:
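HTR2A-CHO cells, plated 18 h at 37 C/5% CO2, dye-loaded 1 h at 37 C; compounds in DMSO added by pin tool (agonist mode). Intracellular calcium flux read as kinetic fluorescence on FDSS over 2 min at 1 s intervals.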

In assay [17] the target is Muscarinic acetylcholine receptor M1 (Homo sapiens) (UniProt P11229). Put plainly: Cholinergic receptor muscarinic 1 (CHRM1) small molecule antagonists, cell-based qHTS assay (AID 1963588). Further: nearly all actives have a fitted effect of over 40% in size. Put shortly:
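CHRM1-CHO calcium-flux assay, antagonist mode. Cells were seeded 18 h, dye-loaded 1 h at 37 C and given compound for 5 min at RT, then acetylcholine was added at 50nM. FDSS fluorescence was read 3 min; 15 concentrations, three runs.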

Assay [18] has the same target. Nature of the assay: Cholinergic receptor muscarinic 1 (CHRM1) small molecule agonists, cell-based qHTS assay (AID 1963589). Further: nearly all actives have a fitted effect of over 35% in size. Put shortly: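 Measures agonist-induced intracellular calcium rise. Stable human CHRM1 CHO line, 1 h dye load at 37 C, compounds from DMSO, kinetic fluorescence read.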
Assay [19] deals with Beta-2 adrenergic receptor (Homo sapiens) (UniProt P07550). Nature of the assay: Adrenergic beta2 receptor (ADRB2) small molecule agonists, cell-based qHTS assay (AID 1963593).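 Further: CHO cells stably overexpressing human ADRB2.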 Put shortly:
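CHO cells stably over-expressing ADRB2 were plated overnight at 37C, then dosed with compounds plus a stimulation mix containing 100uM IBMX and 25uM Ro-20-1724 for 0.5hr at room temperature. cAMP was measured by HTRF competition, 1hr.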

The target of assay [20] is D(2) dopamine receptor (Homo sapiens) (UniProt P14416). Nature of the assay: Dopamine D2 receptor (DRD2) small molecule antagonists, cell-based qHTS assay (AID 1963595; active means well fitted inhibition curve with a large enough effect in the signal ratio in the repeat runs, with a control signal flat; the % refers to the signal ratio). Put shortly: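 In this cell-based antagonist screen, compounds act for 10 min at room temperature before a 30 min challenge with 12 nM quinpirole and 200 nM NKH477. cAMP is quantified by HTRF competition in DRD2-HEK293 cells containing 0.1 mM Ro20-1724.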
On the % scale 0 is the no-effect control and ±100 the full control effect.

Sequence of D(2) dopamine receptor (Homo sapiens) (P14416 whole entry, looked up): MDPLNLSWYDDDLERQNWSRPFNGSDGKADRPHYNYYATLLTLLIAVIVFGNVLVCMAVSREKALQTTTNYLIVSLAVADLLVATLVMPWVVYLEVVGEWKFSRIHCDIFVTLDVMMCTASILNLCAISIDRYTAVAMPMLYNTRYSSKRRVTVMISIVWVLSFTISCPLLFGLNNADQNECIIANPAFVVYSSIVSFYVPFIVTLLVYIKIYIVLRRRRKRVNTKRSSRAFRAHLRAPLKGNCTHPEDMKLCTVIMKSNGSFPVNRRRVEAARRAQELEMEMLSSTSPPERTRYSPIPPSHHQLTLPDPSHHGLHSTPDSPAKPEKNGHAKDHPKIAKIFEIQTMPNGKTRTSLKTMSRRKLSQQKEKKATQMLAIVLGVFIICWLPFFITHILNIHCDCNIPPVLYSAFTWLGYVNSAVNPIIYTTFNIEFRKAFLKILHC
Sequence of Gonadotropin-releasing hormone receptor (Homo sapiens) (P30968 whole entry, looked up): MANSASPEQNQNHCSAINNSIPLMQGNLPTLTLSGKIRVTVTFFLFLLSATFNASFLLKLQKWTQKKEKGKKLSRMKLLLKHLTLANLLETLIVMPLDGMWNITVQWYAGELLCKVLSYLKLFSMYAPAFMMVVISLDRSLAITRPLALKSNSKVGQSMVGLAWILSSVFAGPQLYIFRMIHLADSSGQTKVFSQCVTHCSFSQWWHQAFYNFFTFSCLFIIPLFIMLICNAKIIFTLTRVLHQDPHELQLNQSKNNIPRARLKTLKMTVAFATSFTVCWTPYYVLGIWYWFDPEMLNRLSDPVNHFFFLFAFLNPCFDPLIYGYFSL
Sequence of KiSS-1 receptor (Homo sapiens) (Q969F8 whole entry, looked up): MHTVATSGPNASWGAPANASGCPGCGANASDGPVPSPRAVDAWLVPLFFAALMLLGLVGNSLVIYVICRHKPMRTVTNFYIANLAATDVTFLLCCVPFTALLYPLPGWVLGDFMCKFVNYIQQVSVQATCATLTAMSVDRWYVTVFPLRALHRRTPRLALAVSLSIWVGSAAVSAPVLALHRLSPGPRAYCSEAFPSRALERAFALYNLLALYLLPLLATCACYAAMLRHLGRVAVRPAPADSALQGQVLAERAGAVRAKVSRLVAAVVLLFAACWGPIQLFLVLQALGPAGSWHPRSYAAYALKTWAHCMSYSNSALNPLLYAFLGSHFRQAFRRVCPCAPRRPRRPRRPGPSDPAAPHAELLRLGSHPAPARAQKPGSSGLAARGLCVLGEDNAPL
Sequence of Muscarinic acetylcholine receptor M1 (Homo sapiens) (P11229 whole entry, looked up): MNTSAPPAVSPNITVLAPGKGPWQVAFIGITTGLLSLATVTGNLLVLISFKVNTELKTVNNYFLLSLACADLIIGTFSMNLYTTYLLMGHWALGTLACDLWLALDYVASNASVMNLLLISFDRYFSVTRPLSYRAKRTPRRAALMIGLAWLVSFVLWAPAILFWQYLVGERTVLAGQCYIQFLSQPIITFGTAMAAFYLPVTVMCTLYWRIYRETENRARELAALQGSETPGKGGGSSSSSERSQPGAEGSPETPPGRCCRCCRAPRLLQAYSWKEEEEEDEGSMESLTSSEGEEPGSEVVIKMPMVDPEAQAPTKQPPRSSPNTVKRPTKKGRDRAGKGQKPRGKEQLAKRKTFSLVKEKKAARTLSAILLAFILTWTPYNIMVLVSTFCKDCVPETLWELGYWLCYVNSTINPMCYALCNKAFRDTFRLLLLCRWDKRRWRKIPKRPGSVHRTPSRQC
Sequence of 5-hydroxytryptamine receptor 2A (Homo sapiens) (P28223 whole entry, looked up): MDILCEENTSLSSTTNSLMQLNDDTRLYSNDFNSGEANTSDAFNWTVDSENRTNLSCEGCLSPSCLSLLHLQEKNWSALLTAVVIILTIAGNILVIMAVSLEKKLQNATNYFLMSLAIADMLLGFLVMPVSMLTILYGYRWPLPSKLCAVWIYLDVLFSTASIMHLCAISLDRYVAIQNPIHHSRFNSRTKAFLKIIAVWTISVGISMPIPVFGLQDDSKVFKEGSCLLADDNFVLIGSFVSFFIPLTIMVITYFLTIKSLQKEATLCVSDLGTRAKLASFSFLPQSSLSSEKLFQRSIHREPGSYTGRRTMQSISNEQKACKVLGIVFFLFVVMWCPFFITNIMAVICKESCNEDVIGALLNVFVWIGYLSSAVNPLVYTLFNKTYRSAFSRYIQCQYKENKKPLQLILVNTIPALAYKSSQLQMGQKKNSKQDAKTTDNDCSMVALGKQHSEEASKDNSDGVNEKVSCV
Sequence of Beta-2 adrenergic receptor (Homo sapiens) (P07550 whole entry, looked up): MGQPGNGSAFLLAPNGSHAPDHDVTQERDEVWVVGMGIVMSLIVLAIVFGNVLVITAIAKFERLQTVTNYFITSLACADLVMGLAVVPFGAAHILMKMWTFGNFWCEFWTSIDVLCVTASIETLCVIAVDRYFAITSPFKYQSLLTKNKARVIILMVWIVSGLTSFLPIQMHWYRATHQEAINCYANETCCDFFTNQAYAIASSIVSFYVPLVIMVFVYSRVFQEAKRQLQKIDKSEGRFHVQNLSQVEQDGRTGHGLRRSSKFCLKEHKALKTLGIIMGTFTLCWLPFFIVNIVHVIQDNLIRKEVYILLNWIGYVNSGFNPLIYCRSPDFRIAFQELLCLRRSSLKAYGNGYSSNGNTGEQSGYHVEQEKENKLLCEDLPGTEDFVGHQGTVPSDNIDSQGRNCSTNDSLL

Consider `CCOC(=O)C1=C(C)NC(C)=C(C(=O)OC)C1c1cccc([N+](=O)[O-])c1` (stereo unspecified), for which the Potency entry in assay [1], in assay [2], in assay [5], in assay [6], in [7] and in assay [8] was “inactive” in each case. For the same molecule, the Potency entry in assay [9], in [10], in assay [11], in assay [12] and in assay [13] was “inactive” throughout. Besides, the result in [3] and in assay [4] was inactive.
For the molecule `CN(C)c1ccc(CCO)cc1`, in [1], the Potency was 27.1 µM (active). Besides, the Potency entry in assay [2], in assay [5], in assay [6], in [7], in [8] and in assay [14] was “inactive” each time. The Potency result in [15], in assay [16], in assay [17], in assay [18], in assay [11] and in assay [12] was “inactive” in each case. In addition, the Potency result in assay [19], in [13] and in [20] was “inactive” throughout. For the same molecule, the outcome in [3] and in assay [4] was inactive.
For the molecule `CNCc1ccccc1`, the Potency entry in assay [1], in assay [2], in [5], in [6], in [7] and in assay [9] was “inactive” in each case. The Potency entry in [14], in assay [15], in [16], in assay [17], in assay [18] and in assay [11] was “inactive” each time. Besides, the Potency result in assay [12], in assay [19], in assay [13] and in [20] was “inactive” in each case. Besides, the outcome in [3] and in [4] was inactive.
`[O]=[Bi]`: the activity, positive = activation in [1] was 29.8% [at 8.39 µM]. For the same molecule, the activity change in [2] is 0.29% [at 5.22 µM, active compounds read high]. Besides, the activation in assay [3] was 0.437% [at 6.97 µM]; in [4], 0.259% [at 5.23 µM]; in assay [5] it was -14.4% [at 5.99 µM]; in assay [6], 0.191% [at 5.99 µM]; in assay [14] it was 6.59% [at 5.99 µM]; in assay [16], 0.438% [at 7.02 µM]. Besides, the activation in assay [18] was 0.394% [at 6.97 µM]; in assay [10], -0.129% [at 8.39 µM]; in assay [19], 3.98% [at 8.39 µM]; in assay [13] it was 0.151% [at 8.39 µM]. For the same molecule, in assay [7], the activity change, negative = cytotoxicity is -5.49% [at 5.99 µM]. The activity, negative = inhibition in [15] was 2.38% [at 5.62 µM]; in assay [17], 3.36% [at 5.58 µM]. The activity change, negative = inhibition in assay [11] was -10.4% [at 8.39 µM]; in assay [12] it was 6.45% [at 8.39 µM]; in [20] it was -14.1% [at 8.38 µM].
On to `NC1CCN(c2nc3c(cc2F)c(=O)c(C(=O)O)cn3-c2ccc(F)cc2F)C1` (stereo unspecified), for which the Potency entry in [1], in assay [2], in assay [5], in assay [6], in assay [7] and in [8] was “inactive” in each case. In addition, the Potency result in [14], in assay [13] and in [20] was “inactive” throughout. Moreover, the result in assay [3] and in assay [4] was inactive.
`CCc1nn(C2CCCCC2)c2cc(C3(C#N)CCC(C(=O)O)CC3)ccc12` (stereo unspecified): the Potency result in [1], in assay [2], in assay [5], in assay [6], in [7] and in assay [8] was “inactive” throughout. The Potency result in assay [15], in assay [16], in [17], in [18], in [12] and in [13] was “inactive” throughout. Besides, the Potency entry in assay [20] was “inactive”. Also, the result in assay [3] and in assay [4] was inactive.
Turning to `O=C1C=CCCC1`, the Potency result in [1], in assay [2], in [5], in assay [6], in assay [7] and in assay [8] was “inactive” each time. Further, the Potency result in assay [14], in assay [16], in assay [18], in assay [11], in [12] and in [13] was “inactive” throughout. In [20], the Potency entry is “inactive”. Besides, the outcome in assay [3] and in assay [4] was inactive.
Turning to `CC(C)(C)N`, the Potency result in [1], in assay [2], in assay [5], in assay [6], in assay [7] and in assay [9] was “inactive” throughout. The Potency result in [14], in assay [15], in assay [16], in [17], in [18] and in [10] was “inactive” in each case. Besides, the Potency result in assay [11], in assay [12], in [19] and in assay [13] was “inactive” throughout. Also, the result in assay [3] and in assay [4] was inactive.
